Experimental data: PubChem BioAssay AID624297 (National Center for Advancing Translational Sciences (NCATS), 2012)
In all, about 340,000 compounds went through this assay and about 6,200 (1.8%) were called active. About 10% were inconclusive and are not listed. Calls follow the shape of the dose curve; as a rule, active = well fitted activation curve with a large enough effect; inconclusive = small, poorly fitted or top-dose-only effect; inactive = no such curve, though single readings can be large or run the other way. The list comes from a sample in which actives are over-represented; it also holds similar structures and randomly drawn compounds.

Assay: A quantitative high throughput screen for small molecules that induce DNA re-replication in SW480 colon adenocarcinoma cells. Also: nearly all actives have a fitted effect of over 55% in size. As to re-replication activation: % of control where 0% means no effect.
Details: Hoechst DNA content imaging, 48 h; series mostly up to 46.1 µM; re-replication activation: at the top concentration
How it was run: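 Hoechst fluorescence of nuclei (405 nm excitation, 500-530 nm emission) measured by plate-scanning imager after 48 hr compound exposure at 37 C; re-replication scored as increased number of nuclei with elevated intensity.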
Potency is read from the fitted curve at half-maximal effect.

Row | SMILES | re-replication activation | Potency
1 | O=C(COC(=O)c1ccncc1)Nc1ccc2c(c1)OCO2 | -2.98% (inactive) | –
2 | CC(=O)Nc1ccc(NC(=O)COC(=O)C2CCC(C(C)(C)C)CC2)cc1 (centres undefined) | -11.3% (inactive) | –
3 | Cc1nc(N2CCOCC2)nc2c1CCCC2 | -2.45% (inactive) | –
4 | Cc1cccc(NC(=O)c2ccc(S(=O)(=O)N(C)c3ccccc3)cc2)n1 | 2.72% (inactive) | –
5 | CN(NC(=O)c1ccccc1F)c1nc(C(F)(F)F)nc2ccccc12 | – | 0.517 µM (active)
6 | Cc1ccc(S(=O)(=O)c2nnn3c2nc(N2CCN(c4ccccn4)CC2)c2ccccc23)cc1 | 2.5% (inactive) | –
7 | O=[N+]([O-])c1ccccc1/C=C/CN1CCCC(CO)C1 (centres undefined) | -0.185% (inactive) | –
8 | Nc1c(C(=O)NCc2ccccc2)sc2nc3c(cc12)C(=O)CCC3 | 10% (inactive) | –
9 | Cc1sc2nc(SCCO)n(-c3ccccc3)c(=O)c2c1C | -5.37% (inactive) | –
10 | O=C(NCc1ccc2c(c1)OCO2)c1cc([N+](=O)[O-])ccc1N1CCOCC1 | – | 7.31 µM (active)
11 | CCCCNCCS(=O)(=O)NCc1ccccc1 | 2.26% (inactive) | –
12 | C=CC[C@H](CC(=O)N(CCO)Cc1ccccc1)C(=O)N[C@@H](COC(=O)[C@@H](CC=C)Cc1ccc(F)cc1)Cc1ccccc1 | 19.7% (inactive) | –
13 | Cc1nn(Cc2ccc(C(=O)N3N=C(C(F)F)CC3(O)C(F)F)cc2)c(C)c1[N+](=O)[O-] (centres undefined) | -0.343% (inactive) | –
14 | CC(C)(C)c1cc(C(=O)NN)n(Cc2ccc(Cl)cc2Cl)n1 | – | 11.6 µM (active)
15 | CCc1nc(C)cn1S(=O)(=O)c1cc([N+](=O)[O-])ccc1Cl | – | 4.11 µM (active)
16 | O=C(Nc1cccc(S(=O)(=O)N2CCCCC2)c1)c1cncc(Br)c1 | -0.964% (inactive) | –
17 | CCCCN(C(=O)c1cccc(N2C(=O)c3ccccc3C2=O)c1)c1c(N)n(CCCC)c(=O)[nH]c1=O | -14.2% (inactive) | –
18 | Cc1cc(C#N)c(SCC(N)=O)nc1-c1ccc(F)cc1 | -0.723% (inactive) | –
19 | Cc1ccc(S(=O)(=O)C2(S(=O)(=O)c3ccc(C)cc3)CCCC2)cc1 | – | 4.47 µM (active)
20 | CCN(CC)S(=O)(=O)c1cc(C(=O)Nc2cc(S(=O)(=O)N3CCOCC3)ccc2N2CCCC2)ccc1F | 2.46% (inactive) | –
21 | CCN(CC)C(=O)[C@H]1C[C@H](CC(=O)NCC23CC4CC(CC(C4)C2)C3)C(=O)N2CCc3c([nH]c4cc(CCC(=O)N(C)C)ccc34)[C@]12C | 25.4% [at 9.22 µM] (inactive) | –
22 | CCOc1ccccc1NC(=O)Cn1nnc(C(=O)NCc2cccs2)c1N | – | 0.146 µM (active)

Row | SMILES | re-replication activation | Potency
23 | COc1ccc(/C=C2\SC(=S)N(CCC(=O)Nc3ccccn3)C2=O)cc1OC | -27.7% (inactive) | –
24 | Cc1cc2c(cc1C)NC1(C[C@H]3CCC(=O)N4CC[C@@H](C1)[C@@H]34)C(=NC(C)(C)CC(C)(C)C)N2 (some centres undefined) | -10.5% (inactive) | –
25 | Cc1cccc(C2=N/C(=C/c3cccs3)C(=O)O2)c1 | – | 4.61 µM (active)
26 | CC1(C)CC(=O)C(CC(=O)N2CCC(Cc3ccccc3)CC2)C(=O)C1 | -0.753% (inactive) | –
27 | COc1ccc(-c2nnc(-c3ccc4ccccc4c3)o2)cc1 | -7.64% (inactive) | –
28 | CS(=O)(=O)c1ccc(C(=O)NNC(=O)c2cccs2)cc1 | -2.57% (inactive) | –
29 | COc1cc(/C=C/CNC[C@H]2O[C@@H](n3cnc(C(N)=O)n3)[C@H](O)[C@@H]2O)ccc1O | 1.29% (inactive) | –
30 | CC(C)Cn1cnc2c(SCc3ccc(Cl)cc3)nc(N)nc21 | -9.4% (inactive) | –
31 | CC(C)C(NC(=O)c1c(F)cccc1F)C(=O)NNC(=O)c1ccccc1 (centres undefined) | 3.18% (inactive) | –
32 | Nc1cccc2c1C(=O)N(Cc1nnc(-c3ccccc3Br)o1)C2=O | – | 16.4 µM (active)
33 | Oc1ccccc1C1=NN(c2ccccc2)C(c2ccccc2)C1 (centres undefined) | – | 8.2 µM (active)
34 | Cc1ccccc1-c1nc(C#N)c(NCc2ccco2)o1 | 0.177% (inactive) | –
35 | CN(C)S(=O)(=O)c1cccc(-c2nn(-c3ccccc3)cc2/C=C2\SC(=S)N(CC(=O)O)C2=O)c1 | – | 16.4 µM (active)
36 | CN(C)c1ccc(CSc2ccccc2)cc1 | -9.06% (inactive) | –
37 | O=C1/C(=C\c2cccnc2)CN(Cc2ccccc2)C/C1=C\c1cccnc1 | – | 0.13 µM (active)
38 | COc1ccc(C(=O)N(C)Cc2ccc(OC)c(OC)c2OC)cc1S(=O)(=O)N1CCOCC1 | -16.5% (inactive) | –
39 | Cc1cc(Cl)nc(NC(=O)Nc2cccc(Cl)c2)n1 | -7.59% (inactive) | –
40 | C/C=C/c1ccc(OCC(=O)NNC(=O)CN(C)S(=O)(=O)c2ccc(C)cc2)c(OC)c1 | -2.13% (inactive) | –
41 | O=C(NNC(=O)c1ccc2ccccc2c1)c1ccc(Cl)cc1 | 0.538% (inactive) | –
42 | COc1ccc(OCc2cn3c(C)cc(C)nc3n2)cc1 | -0.0448% (inactive) | –
43 | CC(C)(C)c1ccc(C(=O)NCCn2c(N)c(C#N)c3nc4ccccc4nc32)cc1 | – | 20.6 µM (active)
44 | COc1cccc2oc(CCc3ccccc3)cc(=O)c12 | -9.95% (inactive) | –

Row | SMILES | re-replication activation | Potency
45 | CC1=CC(=NNS(=O)(=O)c2ccc([N+](=O)[O-])cc2)CC(C)(C)C1 | 26% (inactive) | –
46 | Cc1cccc(C)c1NC(=O)CSc1ccc([N+](=O)[O-])cn1 | -14.5% (inactive) | –
47 | Cc1cn(COC/C=C/c2ccccc2)c(=O)[nH]c1=O | -0.895% (inactive) | –
48 | Cc1noc(C)c1NC(=O)Nc1cccc2c1O[C@H](CN(C)C(=O)Nc1ccccc1)[C@@H](C)CN([C@H](C)CO)C2=O | -3.39% (inactive) | –
49 | O=C(CCC(=O)N1CCN(S(=O)(=O)c2ccc(Cl)cc2)CC1)NCc1cccc(C(F)(F)F)c1 | -18.8% (inactive) | –
50 | c1ccc2c(c1)OC1OC2Oc2ccccc21 | -5.45% (inactive) | –
51 | COc1ccc(NS(=O)(=O)c2cc(NC(=O)c3ccc(S(=O)(=O)N(C)C)cc3)ccc2N2CCOCC2)cc1 | 4.03% (inactive) | –
52 | COc1ccc(NC(=O)Nc2ccc3c(c2)C(=O)N([C@H](C)CO)C[C@H](C)[C@@H](CN(C)C(=O)Nc2ccc4c(c2)OCO4)O3)cc1 | 0.217% (inactive) | –
53 | Cc1ccc(S(=O)(=O)N2CCN(C(=O)COC(=O)CNC(=O)c3ccc(C(C)(C)C)cc3)CC2)c(C)c1 | 9.49% (inactive) | –
54 | CCOC(=O)N1CCN(S(=O)(=O)c2ccc(OC)cc2)CC1 | 13.6% (inactive) | –
55 | O=C(Nc1nnc(Cc2ccc(Cl)cc2)s1)c1ccncc1 | -27.9% (inactive) | –
56 | O=C(N[C@H]1C/C=C\C(c2ccc(F)cc2)N(Cc2ccccc2)C(=O)C1)OCC1c2ccccc2-c2ccccc21 (some centres undefined) | 5.83% (inactive) | –
57 | O=C(NCc1ccc2c(c1)OCO2)c1cc(F)c(F)cc1Cl | 0.16% (inactive) | –
58 | CCC(=O)NC(=S)Nc1ccc(NC(=O)c2ccco2)c(Cl)c1 | 2.73% (inactive) | –
59 | COc1cc(/C=C(\C#N)c2nc3ccccc3[nH]2)ccc1O | -6.88% (inactive) | –
60 | COc1ccc2sc(-c3ccc(S(C)(=O)=O)cc3)c(C#Cc3cncn3C)c2c1 | – | 5.8 µM (active)
61 | CCOC(=O)c1c(C)[nH]c(C)c1S(=O)(=O)N(C)CC(=O)Nc1ccccc1C | -3.39% (inactive) | –
62 | CN(C(=O)COC(=O)Cc1ccccc1[N+](=O)[O-])C1CCS(=O)(=O)C1 (centres undefined) | 0.116% (inactive) | –
63 | Cc1c(Cl)cnc(NC(=O)COC(=O)C2CCCC2)c1Cl | -5.78% (inactive) | –
64 | CC(C)(C)c1ccc(C(=O)NCc2ccco2)cc1 | -17.2% (inactive) | –
